# Screens from PubChem BioAssay.
# Nrf2 ARE act – activates Nrf2 signaling; AREc32 ARE-luciferase reporter (MCF7-derived line), luminescence, 24 h; Potency, µM (doses to about 46.1 µM), for the others: at the top dose activation, actives largely listed as activators; 410,000 tested, 0.31% active; note: potency is the fitted concentration of half-maximal effect; % of control where 0% means no effect; nearly all actives have a fitted effect of over 65% in size
#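 AREc32 cells carrying an ARE-driven firefly luciferase reporter were seeded at 1000 cells/well in OPTI-MEM with 5% FBS, then exposed to compound for 24 hr at 37 deg C. Luminescence was read with Steady-Glo after 30 min at RT.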
# TCR activator – activators of T cell receptors; primary human leukocytes, anti-CD3, IL-2 HTRF, 48 h; Potency, µM (series often up to 9.22 µM), inactives show top-dose activation of IL-2 secretion, hits mostly activators; 330,000 tested, under 10 active; note: % of control where 0% means no effect
#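 TCR engagement came from a-CD3 beads alone, with compounds added to primary human leukocytes for 48 hr. Secreted IL-2 bridged europium cryptate- and d2-labelled anti-IL-2 antibodies, giving FRET emission at 665nm after 320nm excitation.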
# CCT chaperon mod – cytosolic chaperonin activity modulation | 360,000 tested, 0.3% active | AID 651819 | purified chaperonin ATPase assay, HTRF ADP detection, 30 min | activity change, % (test concentration not listed), hits read low; in the data active = activity change below about -30%; note: % is set by controls: 0 for no effect and ±100 for the full control effect
#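 TRiC (40 or 20 nM final, by batch activity) in 30 mM Tris pH 7.4, 100 mM KCl, 5 mM MgCl2, 1 mM DTT was treated with compound at 76 uM single dose, then 10 uM ATP, 30 min at 37 °C. ADP was read by HTRF Transcreener.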
# A-T KAP1 phos – potential ataxia-telangiectasia treatments restoring KAP-1 phosphorylation; F2112 A-T fibroblasts, KAP-1 phosphorylation AlphaLISA; neocarzinostatin DNA damage 30 min before lysis; Potency, µM (series often up to 57.5 µM), inactives show top-dose activation, actives largely listed as activators; 320,000 tested, 0.19% active; AID 485349; note: potency is the fitted concentration of half-maximal effect; % of control where 0% means no effect; nearly all actives have a fitted effect of over 45% in size
#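 ATM-like activity read as KAP-1 phosphorylation via AlphaLISA donor/acceptor antibody pairs after lysis and 6 hr at 25C. Cells were ATM-null patient fibroblasts (F2112, hTERT), dosed 60 min, then exposed to the DSB inducer NCS for 30 min.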
# Nrf2 inh – blocks Nrf2 signaling | A549 ARE-Fluc reporter, luciferase luminescence, 18-24 h | AID 504444 | Potency, µM (doses to about 46 µM), inactives show at the highest dose activity change, negative = inhibition, usual class: inhibitors | 360,000 tested, 2.1% active; note: potency is the fitted concentration of half-maximal effect; % is set by controls: 0 for no effect and ±100 for the full control effect; nearly all actives have a fitted effect of over 60% in size
#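 A549 ARE_Fluc cells, 5000/well, 5% FBS OPTI-MEM; compounds in dose-response, 18-24 h at 37 °C/5% CO2; CellTiter-Fluor viability read (Ex 405/Em 525), then BugLite luciferase luminescence = Nrf2 activity.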
# A549 tox – counter-screen for Nrf2 inhibitors: cytotoxicity in A549 cells. 390,000 tested, 0.16% active. Potency, µM (series often up to 46 µM), inactives show top-dose activity change, negative = cytotoxicity, most hits filed as inhibitors. AID 504648. A549 ARE-Fluc cells, CellTiter-Fluor viability, 18-24 h; note: potency is the fitted concentration of half-maximal effect; % is set by controls: 0 for no effect and ±100 for the full control effect
#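 A549 ARE_Fluc cells in 5% FBS OPTI-MEM were exposed to compounds in concentration-response for 18-24 h at 37 deg C. Viability was read by CellTiter-Fluor fluorescence (Ex 405/Em 525) after 30 min, before the luciferase read.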
# An asterisk follows results filed as active; ? = inconclusive; . = not tested or not shown; [ ] = dose if it differs, or a comment. An excerpt weighted towards active compounds, which were near 2.6% of everything screened. Unless noted, calls come from the whole dose curve; as a rule, active = well fitted curve in the direction sought with a large enough effect; inconclusive = small, poorly fitted or top-dose-only effect, or another doubt; inactive = no such curve, though single readings can be large; an effect the other way counts as inactive or inconclusive.
SMILES,Nrf2 ARE act,TCR activator,CCT chaperon mod,A-T KAP1 phos,Nrf2 inh,A549 tox
CCOC(=O)c1ccccc1NS(=O)(=O)c1ccc(C)cc1,-0.8%,-0.5%,1.5,.,-30.0%,-15.2%
CCn1cc2nc(SCc3cccc(C(F)(F)F)c3)n(Cc3ccc(Cl)cc3)c(=O)c2n1,0.1%,.,.,.,?,-17.6%
CCOc1ccc2nc(N3CCCC(C(=O)NCc4ccccc4OC)C3)sc2c1 (stereo not given),0.1%,.,.,.,?,-1.9%
N#C[C@H]1[C@H](c2ccccc2)[C@](C#N)(C(=O)c2ccccc2)[C@@H]2C=Cc3ccccc3N21,.,.,.,15.8µM*,.,.
COc1ccc(NC(=O)CCOc2ccccc2F)cc1S(=O)(=O)N1CCCCC1,0.1%,-1.8%,-1.6,1.5%,20.6µM*,-23.3%
CCN(CC)c1ccc(S(=O)(=O)Nc2cc(Cl)ccc2Cl)cc1NC(=S)NC(=O)C1CCCC1,3.7%,4.4%[46.1 µM],-0.7,-7.0%,18.4µM*,-16.2%
COc1cc2cc(CCOC(=O)c3ccc(C(F)(F)F)cc3)oc(=O)c2cc1OC,-0.1%,0.8%,-4.0,-0.2%,-22.5%,-4.1%
COc1ccc(-n2c(SCCNCCO)nc3sc4c(c3c2=O)CCCC4)cc1,16.8%,-3.5%,1.3,5.1%,?,2.9%
Cc1ccc(NS(=O)(=O)c2ccc(Cl)cc2)cc1C,.,.,.,.,-19.8%,14.1%
COc1cc(-c2nc(-c3ccccc3)c(-c3ccc(Br)cc3)[nH]2)cc(OC)c1O,-0.8%,.,.,.,-17.0%,-14.1%
CCOC(=O)c1c(C)oc2nc(C)nc(NCCc3ccc(OCC)cc3)c12,0.5%,.,.,.,23.1µM*,-3.3%
COc1cccc(-c2nc(CS(=O)(=O)CC(=O)NC3CCC(C)CC3)c(C)o2)c1 (stereo not given),-0.2%,9.9%,0.7,1.9%,?,-9.4%
NS(=O)(=O)c1ccc(CNC(=O)c2cc(-c3ccccn3)nc3ccc(Cl)cc23)cc1,11.4%,2.8%,-54.6*,2.4%,1.0%,-5.6%
COc1ccc(NC(=O)/C=C/c2cccc(Br)c2)cn1,5.6%,1.8%,0.0,-2.1%,16.4µM*,-17.3%
CCS(=O)(=O)N1CCN(c2ncnc3sc(C)c(C)c23)CC1,-0.5%,3.8%,2.0,-1.1%,-13.5%,2.2%
CNC(=O)Cn1c(=O)c2cccn2c2ccc(F)cc21,-0.4%,.,.,.,-7.0%,9.6%
COc1cccc(/C=C/c2ccccn2)c1O,8.91µM*,-1.7%,-2.7,1.3%,6.8%,1.7%
CC(C)COc1ccc(CN=C(N)N=C(N)N)cc1Cl,2.6%,-8.7%[46.1 µM],-3.0,-3.1%,4.8%,-3.2%
CC(=O)c1c(C)[nH]c(C(=O)OCC(=O)Nc2ccc3c(c2)OCCO3)c1C,2.5%,-6.1%,-0.2,2.5%,16.4µM*,-0.6%
CCO[C@H]1OC(C(=O)N2CCN(C)CC2)=C[C@@H](c2csc3ccccc23)[C@@H]1CCCO,3.7%,-0.7%,1.0,20µM*,-13.6%,-7.1%
Cc1cccc(C(=O)NNc2ncnc3c2cnn3-c2ccc(C)cc2C)c1,6.9%,.,.,.,.,?
COc1cccc(-n2c(SCc3ccccn3)nc3c(c2=O)SCC3)c1,-0.4%,-3.0%,-2.1,-2.3%,1.84µM*,-11.7%
CCc1ccccc1NC(=O)C1CC(c2ccc(F)cc2)=NO1 (stereo not given),-0.5%,0.1%,0.7,-8.0%,?,3.2%
O=C(Oc1ccc(C(=S)N2CCOCC2)cc1)c1cc([N+](=O)[O-])cc([N+](=O)[O-])c1,-0.1%,-4.1%,-0.3,3.5%,25.6%,-0.4%
C[C@@H]1CN([C@H](C)CO)C(=O)CCCn2cc(nn2)CO[C@H]1CN(C)S(=O)(=O)c1ccccc1F,-1.0%,.,-0.3,.,.,.
Cc1cccc2[nH]c3c(N4CC=C(c5ccc(F)cc5)CC4)ncnc3c12,5.8%,4.4%,-5.0,-5.8%,20.6µM*,-9.7%
CC(=O)c1c(C)[nH]c(C(=O)OCC(=O)Nc2ccc(Cl)cc2[N+](=O)[O-])c1C,11.5%,5.5%[46.1 µM],-1.2,4.0%,20.6µM*,-10.7%
O=[N+]([O-])c1cc(Cl)c2cccnc2c1O,11.2%,5.0%,-0.6,1.8%,?,?
